According to PubChem BioAssay:

These compounds were tested against Epidermal growth factor receptor (Homo sapiens) (UniProt P00533) (assay: EGFR binders on small-molecule microarrays, primary screen, biochemical, small-molecule microarray, 635 nm fluorescence (AID 1104;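 also: score merges 667 nm emission intensity with spot signal to noise over triplicate slides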)). Details: EGFR binding, higher = more signal.
Sequence of Epidermal growth factor receptor (Homo sapiens) (P00533 whole entry, looked up): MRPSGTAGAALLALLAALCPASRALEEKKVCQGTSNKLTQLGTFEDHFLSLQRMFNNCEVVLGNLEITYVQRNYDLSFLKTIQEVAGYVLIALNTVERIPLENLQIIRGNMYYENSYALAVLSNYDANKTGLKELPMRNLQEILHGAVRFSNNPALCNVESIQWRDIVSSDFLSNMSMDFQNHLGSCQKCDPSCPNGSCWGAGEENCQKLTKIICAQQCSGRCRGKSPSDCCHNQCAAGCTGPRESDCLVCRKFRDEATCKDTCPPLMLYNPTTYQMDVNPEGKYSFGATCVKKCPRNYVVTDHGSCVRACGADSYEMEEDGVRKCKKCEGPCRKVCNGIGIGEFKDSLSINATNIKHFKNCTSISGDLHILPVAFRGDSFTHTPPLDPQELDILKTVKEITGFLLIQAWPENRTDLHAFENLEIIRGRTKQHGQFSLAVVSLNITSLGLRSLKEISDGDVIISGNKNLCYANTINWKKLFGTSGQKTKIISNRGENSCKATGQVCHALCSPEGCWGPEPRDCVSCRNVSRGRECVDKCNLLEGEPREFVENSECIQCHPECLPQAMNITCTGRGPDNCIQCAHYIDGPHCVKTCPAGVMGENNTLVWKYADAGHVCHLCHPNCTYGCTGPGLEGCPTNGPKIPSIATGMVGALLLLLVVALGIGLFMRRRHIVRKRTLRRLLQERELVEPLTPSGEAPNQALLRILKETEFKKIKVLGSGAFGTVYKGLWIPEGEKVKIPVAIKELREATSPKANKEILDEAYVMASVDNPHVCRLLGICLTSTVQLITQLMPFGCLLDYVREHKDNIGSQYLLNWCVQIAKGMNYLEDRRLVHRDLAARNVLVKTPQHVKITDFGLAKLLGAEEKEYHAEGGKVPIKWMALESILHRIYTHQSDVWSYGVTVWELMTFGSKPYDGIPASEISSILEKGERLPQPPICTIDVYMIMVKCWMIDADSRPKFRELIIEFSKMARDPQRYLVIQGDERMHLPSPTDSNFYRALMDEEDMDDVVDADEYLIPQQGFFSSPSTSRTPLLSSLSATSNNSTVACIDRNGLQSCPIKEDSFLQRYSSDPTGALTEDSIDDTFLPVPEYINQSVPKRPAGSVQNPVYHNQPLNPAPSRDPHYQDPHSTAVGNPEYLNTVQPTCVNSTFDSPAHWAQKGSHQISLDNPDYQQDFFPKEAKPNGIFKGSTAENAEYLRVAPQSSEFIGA
O=C1O[C@@H](c2ccccc2)[C@@H](c2ccccc2)N2[C@@H](c3ccc(OCCO)cc3)[C@]3(C(=O)Nc4ccc(C#CC5=CCCCC5)cc43)[C@@H](C(=O)Nc3nc4ccccc4s3)[C@H]12 showed a composite z-score of 0.554.
For C=C(COC)C(=O)CC[C@@H](OC(=O)c1ccccc1-c1ccccc1C(=O)O)c1ccccc1OCCO, the composite z-score was -0.0099.
In the case of CCOC(=O)C[C@H]1[C@H](OC(=O)Cc2ccc3c(c2)OCO3)[C@@H](NC(=O)CC(C)C)c2cc(OCCCO)ccc2N1C(=O)c1ccc2ccccc2n1, the composite z-score was 0.255.
In the case of COC(=O)Cn1c(C(=O)N(C)C)cc2c1C[C@H]1CN(C(=O)c3ccccc3)[C@@](Cc3ccccc3)(C(=O)OC)[C@@H]21, the composite z-score was 0.183.
Work on C[C@@]1([C@@H](NS(=O)(=O)c2cccc3cccnc23)c2ccc(-c3ccccc3)cc2)C[C@H]1C1CCCCC1 yielded a composite z-score of 0.0823.
COCCOC(=O)N1C(=O)[C@@]2(c3cc(C#CCC(C(=O)OC)C(=O)OC)ccc31)[C@H](C(N)=O)[C@H]1C(=O)O[C@H](c3ccccc3)[C@H](c3ccccc3)N1[C@@H]2c1ccccc1OCCO gave a composite z-score of 0.958.
CN1C(=O)C2CC=C(C3=CCO[C@@H]3[C@H]3CCCN3S(=O)(=O)c3ccccc3[N+](=O)[O-])CC2C1=O (stereo partly drawn) gave a composite z-score of -0.141.
Work on COc1cccc(C)c1NC(=O)O[C@H]1[C@H](OC(=O)Nc2ccccc2)[C@@H](OC(=O)Nc2ccccc2)[C@@H](OC)O[C@@H]1CO yielded a composite z-score of 0.191.
In the case of COCCCNC(=O)[C@@]1(c2ccc([N+](=O)[O-])cc2)CC(=O)N(C2CCCCC2)[C@@H]1c1ccc(CO)cc1I, the composite z-score was -0.323.
CO[C@H]1O[C@H](CO)[C@@H](OC(=O)Nc2cccc(F)c2)[C@H](OC(=O)c2cc3ccccc3[nH]2)[C@H]1OC(=O)c1cc2ccccc2[nH]1 was tested, and the composite z-score was -0.213.
C=C(COC)/C(=C/C[C@@H](OC(C)=O)c1cccc(OCCO)c1)c1cnc2ccccc2c1 showed a composite z-score of 1.26.
CCCC[C@@H](O)C1=C(C)Cn2c(=O)n(-c3ccccc3)c(=O)n2[C@H]1CO was tested, and the composite z-score was 0.0431.
Compound CCCCC(=C=CC[C@@H](O)c1ccccc1OCCO)C[C@@H](O)c1ccccn1 has a composite z-score of 0.125.

The compounds below were run against Follistatin-related protein 3 (Homo sapiens) (UniProt O95633) (assay: FSTL3 binders on small-molecule microarrays, primary screen, biochemical, small-molecule microarray, 635 nm fluorescence (AID 1105;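 also: score merges emission near 667 nm and signal to noise per printed spot across three slides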)). Details: FSTL3 binding, higher = more signal.
Sequence of Follistatin-related protein 3 (Homo sapiens) (O95633 whole entry, looked up): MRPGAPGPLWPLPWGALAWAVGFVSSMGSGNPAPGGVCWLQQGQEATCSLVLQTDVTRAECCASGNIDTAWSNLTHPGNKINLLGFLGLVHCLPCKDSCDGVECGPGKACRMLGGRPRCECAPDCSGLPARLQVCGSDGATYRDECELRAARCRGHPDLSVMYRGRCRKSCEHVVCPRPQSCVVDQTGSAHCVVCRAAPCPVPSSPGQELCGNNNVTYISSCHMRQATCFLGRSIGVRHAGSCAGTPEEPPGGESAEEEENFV
For C=CCNC(=O)[C@H]1[C@@H]2C(=O)O[C@@H](c3ccccc3)[C@@H](c3ccccc3)N2[C@@H](c2ccc(O)cc2)[C@]12C(=O)N(C(=O)OCCOC)c1ccc(C#Cc3ccc(OC)cc3)cc12, the composite z-score was 0.448.
Work on O=C1OC[C@@H](c2ccccc2)n2cc(/C=C/c3ccccc3)cc21 yielded a composite z-score of -0.513.
COc1c(C)cc(-c2nc(-c3ccccc3)c3c(c2C)CO[Si]3(C(C)C)C(C)C)cc1C gave a composite z-score of 0.338.
Compound C=C(CCCC)/C(=C/C[C@@H](OC(C)=O)c1cccc(OCCO)c1)c1cc(C(=O)OC)ccc1OC has a composite z-score of 0.212.
CC1CC/C=C\[C@H]2OC34C=CCN(C(C)C)C(=O)[C@H]3N(C(C)CO)C(=O)[C@@H]4C2C(=O)O1 (stereo partly drawn) showed a composite z-score of 0.0275.
Compound CCCCC(=C=CC[C@@H](O)c1ccc(OCCO)cc1)CCO has a composite z-score of -0.281.
COc1ccc(C(=O)Nc2ccc(CN3C(=O)[C@]4(O[C@H](CC(=O)N(CCO)Cc5ccccc5)[C@@H]([Si](C)(C)c5ccc(OC)cc5)[C@@H]4C)c4ccccc43)cc2)cc1 showed a composite z-score of 1.34.
COC(=O)[C@@]1(Cc2ccc(F)cc2)[C@H]2c3cc(C(=O)N(C)C)n(Cc4ccc(C(F)(F)F)nc4)c3C[C@H]2CN1C(=O)c1ccccc1 showed a composite z-score of 1.42.
With O=C(NCCN1CCOCC1)[C@@H]1c2ccccc2C(=O)N(CC23CC4CC(CC(C4)C2)C3)[C@H]1c1ccc(CO)cc1 the composite z-score was 1.21.
CO[C@H]1O[C@H](CO)[C@@H](OC(=O)Nc2cccc(F)c2)[C@H](OC(=O)Nc2ccc3c(c2)OCO3)[C@@H]1OC(=O)Nc1ccc2c(c1)OCO2 showed a composite z-score of 1.37.
CN(C)CCCCCCNC(=O)[C@@H]1C[C@@H]2C(=O)N[C@@H](CCCC[N+](C)(C)C)C(=O)N2[C@@H]1c1cccc(OCCO)c1 showed a composite z-score of -0.714.
CN(C)C(=O)[C@]1(CCS(=O)(=O)c2ccccc2)N=C(c2ccc(OCCCO)cc2)O[C@@H]1c1ccccc1CN=[N+]=[N-] showed a composite z-score of 0.425.
Work on CN1C(=O)C2C=CC(C(O)c3ccc([N+](=O)[O-])cc3)N(Nc3ccccc3)C2C1=O (stereo not drawn) yielded a composite z-score of 1.01.
With CCOC(=O)C[C@H]1[C@H](OC(=O)c2ccccc2-c2ccccc2)[C@@H](NC(=O)CC(C)C)c2cc(OCCCO)ccc2N1C(=O)c1ccccc1 the composite z-score was 1.26.
O=C1C2C=CC(C(O)C3CC=CCC3)N(Nc3ccc([N+](=O)[O-])cc3)C2C(=O)N1c1ccccc1 (stereo not drawn) gave a composite z-score of 1.44.
Work on COc1cccc(C)c1NC(=O)O[C@H]1[C@H](OC(=O)Nc2ccc3c(c2)OCO3)[C@H](OC(=O)Nc2ccc3c(c2)OCO3)[C@@H](OC)O[C@@H]1CO yielded a composite z-score of 1.01.
With CC(C)(C)OC(=O)CC[C@]1(C(N)=O)N=C(c2ccc(OCCCO)cc2)O[C@H]1c1ccccc1N=[N+]=[N-] the composite z-score was 0.0699.
For C=CCN1C(=O)[C@]2(O[C@H](CCO)[C@@H]([Si](C)(C)c3ccc(OC)cc3)[C@@H]2C)c2cc(N3C(=O)c4ccccc4Oc4ccccc43)ccc21, the composite z-score was 0.255.
Compound C=C(/C=C\CNS(=O)(=O)c1ccc(C)cc1)[C@H](O)[C@H]1CCCN1S(=O)(=O)c1ccccc1[N+](=O)[O-] has a composite z-score of 0.122.
In the case of COC(=O)[C@@]1(Cc2ccc(F)cc2)[C@H]2c3cc(C(=O)N4CCCC4)n(C[C@H](O)CO)c3C[C@H]2CN1C(=O)c1ccccc1, the composite z-score was 0.111.
O=C1O[C@H](c2ccccc2)[C@H](c2ccccc2)N2[C@H]1[C@@H](C(=O)O)[C@]1(C(=O)Nc3ccccc31)[C@H]2c1ccc(OCCO)cc1 showed a composite z-score of 0.0497.
For COc1ccc(CCNC(=O)[C@@H]2c3ccccc3C(=O)N(C(C)C)[C@H]2c2ccc(CO)cc2)cc1, the composite z-score was -0.715.
Work on O=C1O[C@@H](c2ccccc2)[C@@H](c2ccccc2)N2[C@@H](c3ccc(OCCO)cc3)[C@]3(C(=O)Nc4ccc(C#CC5=CCCCC5)cc43)[C@@H](C(=O)Nc3nc4ccccc4s3)[C@H]12 yielded a composite z-score of 0.0685.
C=C(COC)C(=O)CC[C@@H](OC(=O)c1ccccc1-c1ccccc1C(=O)O)c1ccccc1OCCO showed a composite z-score of 0.474.
Work on CCOC(=O)C[C@H]1[C@H](OC(=O)Cc2ccc3c(c2)OCO3)[C@@H](NC(=O)CC(C)C)c2cc(OCCCO)ccc2N1C(=O)c1ccc2ccccc2n1 yielded a composite z-score of 1.19.
Compound COC(=O)Cn1c(C(=O)N(C)C)cc2c1C[C@H]1CN(C(=O)c3ccccc3)[C@@](Cc3ccccc3)(C(=O)OC)[C@@H]21 has a composite z-score of -0.326.
With C[C@@]1([C@@H](NS(=O)(=O)c2cccc3cccnc23)c2ccc(-c3ccccc3)cc2)C[C@H]1C1CCCCC1 the composite z-score was 0.49.
COCCOC(=O)N1C(=O)[C@@]2(c3cc(C#CCC(C(=O)OC)C(=O)OC)ccc31)[C@H](C(N)=O)[C@H]1C(=O)O[C@H](c3ccccc3)[C@H](c3ccccc3)N1[C@@H]2c1ccccc1OCCO gave a composite z-score of 1.09.
With CN1C(=O)C2CC=C(C3=CCO[C@@H]3[C@H]3CCCN3S(=O)(=O)c3ccccc3[N+](=O)[O-])CC2C1=O (stereo partly drawn) the composite z-score was -0.59.
In the case of COc1cccc(C)c1NC(=O)O[C@H]1[C@H](OC(=O)Nc2ccccc2)[C@@H](OC(=O)Nc2ccccc2)[C@@H](OC)O[C@@H]1CO, the composite z-score was 1.48.
COCCCNC(=O)[C@@]1(c2ccc([N+](=O)[O-])cc2)CC(=O)N(C2CCCCC2)[C@@H]1c1ccc(CO)cc1I gave a composite z-score of 0.102.
CO[C@H]1O[C@H](CO)[C@@H](OC(=O)Nc2cccc(F)c2)[C@H](OC(=O)c2cc3ccccc3[nH]2)[C@H]1OC(=O)c1cc2ccccc2[nH]1 showed a composite z-score of 0.469.
Work on C=C(COC)/C(=C/C[C@@H](OC(C)=O)c1cccc(OCCO)c1)c1cnc2ccccc2c1 yielded a composite z-score of 1.55.
CCCC[C@@H](O)C1=C(C)Cn2c(=O)n(-c3ccccc3)c(=O)n2[C@H]1CO gave a composite z-score of -0.265.
In the case of CCCCC(=C=CC[C@@H](O)c1ccccc1OCCO)C[C@@H](O)c1ccccn1, the composite z-score was 0.143.
